# Compounds with a hit are over-represented: about 9% of the library has one in this group of screens.
# HP1b chromo inh = blocks HP1-beta chromodomain binding to methylated histone tails. P83916. AlphaScreen HP1-beta / biotin-H3K9me3 peptide binding. Potency, µM (series often up to 114 µM), for the others: at the top dose activity change, negative = inhibition, hits mostly inhibitors. 0.56% of 390,000 active. AID 540317; further: nearly all actives have a fitted effect of over 70% in size
#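 AlphaScreen: HP1-beta (50 nM) preformed 30 min with biotin-H3(1-18)K9me3 peptide (50 nM) in PBS pH 7.4, 0.01% Tween-20. Compound added for 30 min at RT, then streptavidin donor/nickel chelate acceptor beads (10 ug/mL) for 30 min.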
# BAZ2B inh = blocks human BAZ2B. Q9UIF8. AlphaScreen BAZ2B-H3K14Ac peptide displacement. Potency, µM (titrated, usually from 114 µM), for inactives: top-dose activity change, negative = inhibition, actives largely listed as inhibitors. 4.4% of 360,000 active. AID 504333; further: on the % scale 0 is the no-effect control and ±100 the full control effect; nearly all actives have a fitted effect of over 60% in size
#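 AlphaScreen displacement: compounds (up to 110uM) incubated 30 min at room temperature with a preformed 50 nM BAZ2B/50 nM biotinylated H3K14Ac peptide complex in PBS pH 7.4 with Tween-20. Donor and acceptor beads at 10 ug/mL final added, 20 min light-protected before reading.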
# PLK1 PBD inh = PLK1 (human) polo-box domain binding inhibition; Plk1 PBD binding of FITC phosphopeptide, fluorescence polarization; Potency, µM, without a hit: max response, negative = inhibition, most hits filed as inhibitors; 2.8% of 360,000 active; AID 720504; further: series mostly up to about 57 µM; on the % scale 0 is the no-effect control and ±100 the full control effect; nearly all actives have a fitted effect of over 65% in size
# JMJD2A Tudor inh = JMJD2A Tudor domain (human) inhibition | O75164 | AlphaScreen JMJD2A-Tudor / H3K4me3 peptide binding | Potency, µM (series often up to 114 µM), for the others: top-dose activity change, negative = inhibition, hits mostly inhibitors | 4.4% of 390,000 active; further: on the % scale 0 is the no-effect control and ±100 the full control effect; nearly all actives have a fitted effect of over 50% in size
# 12-LOX inh = inhibitors of human 12S-lipoxygenase ALOX12; P18054; purified 12hLO, xylenol orange hydroperoxide absorbance; Potency, µM (titrated, usually from 108 µM), inactives show top-dose activity change, negative = inhibition, usual class: inhibitors; 1.1% of 580,000 active; AID 1671190; further: on the % scale 0 is the no-effect control and ±100 the full control effect
#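 Purified human 12hLO at 150 nM in 25 mM Hepes, 0.01% Triton X-100, pH 7.0, preincubated 15 min at room temperature with compound. Reaction started with 40 uM arachidonic acid, 30 min at room temperature. Hydroperoxide measured by Fe-xylenol orange, 573/405 nm absorbance ratio.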
# G9a inh = G9a (human) methyltransferase inhibition; Q96KQ7; G9a H3K9 monomethylation, AlphaScreen, 2 h; Potency, µM (doses to about 102 µM), without a hit: at the highest dose activity, negative = inhibition, hits mostly inhibitors; 8.8% of 350,000 active; AID 504332; further: on the % scale 0 is the no-effect control and ±100 the full control effect; nearly all actives have a fitted effect of over 75% in size
#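 G9a (20 nM) was preincubated 15 min with compound, then reacted 2 h at room temperature with 500 nM biotin-H3K9 peptide and 20 µM SAM. Monomethyl-H3K9 detected by AlphaScreen using anti-H3K9me1 antibody.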
# * hit, by the source's call; ? = inconclusive; . = no result given; ! = not confirmed by another sample; [ ] = remark or other dose. The call rests on the fitted dose curve; in most records, active means well fitted curve in the direction sought with a large enough effect; inconclusive means small, poorly fitted or top-dose-only effect, or another doubt; inactive means no such curve, though single readings can be large; an effect the other way counts as inactive or inconclusive. Potency means the concentration at half of the fitted maximal effect.
SMILES,HP1b chromo inh,BAZ2B inh,PLK1 PBD inh,JMJD2A Tudor inh,12-LOX inh,G9a inh
COC(=O)C1=C(C(=O)OC)C2c3ccccc3C1c1ccccc12,12%,.,0%,-10%,2%,.
Cc1cccc(N2C(=O)NC(=O)/C(=C/c3ccc(-c4ccc(C(=O)O)c(Cl)c4)o3)C2=O)c1,.,-14%,.,.,.,10µM*
CC1=C(O)C(=O)C=C2C1=CC=C1[C@@]2(C)CC[C@@]2(C)[C@@H]3C[C@](C)(C(=O)O)CC[C@]3(C)CC[C@]12C,.,.,.,.,2.4µM*!,.
c1coc(CNCCc2c[nH]c3ccccc23)c1,16%,?,-10%,-26%,-3%,.
COc1ccc(C(CC(=O)N2CCC3(CC2)OCCO3)NS(=O)(=O)c2ccc(F)cc2)cc1 (stereo unspecified),39%,7%,-3%,-8%,11%,-1%[59 µM]
COc1cc2c(C(=O)O)c(C)n(C)c2cc1Br,17%,16%,-7%,-19%,-3%,-10%
COc1cccc(OC)c1C(=O)Nc1nc(N)n(-c2ccccc2)n1,13%,?,-2%,-23%,-15%,22%
C=CCn1c(=O)c(C=Nc2cccc([N+](=O)[O-])c2)c(O)n(CCCC)c1=O,-11%,-36%[57.1 µM],7%,?,?,71µM*
O=P(NS(=O)(=O)c1ccc(Cl)cc1)(Oc1ccccc1)Oc1ccccc1,3%,-26%,-5%,-7%,?,?
COc1ccc(-n2c(O)c(C=NCc3ccc4c(c3)OCO4)c(=O)[nH]c2=O)cc1,63%,-10%,-13%,-5%,?,-27%
CCOc1ccccc1N=Cc1c(O)n(C)c(=O)n(C)c1=O,46%,1%,-2%,-5%,11%,50µM*
CCCC(=O)Nc1cc(C(=O)N2CCC3(CC2)OCCO3)ccc1S(=O)(=O)c1ccc(C)cc1,20%,4%,-10%,-8%,-27%,15%[59 µM]
NC(=O)CSc1nc2cc(S(=O)(=O)N3CCOCC3)ccc2o1,?,.,12µM*,-23%,?,.
CC1CCCN(CC(=O)c2ccc(Cl)c(Cl)c2)C1 (stereo unspecified),65%,?,-9%,-6%,-14%,25µM*
O=C1NC(=O)C2(Cc3ccccc3N3CCCC32)C(=O)N1c1ccc(Cl)cc1 (stereo unspecified),15%,12%,-18%,?,?,20µM*
CCn1nc(/C=C/c2ccccc2)nc2c(=O)n(C)c(=O)nc1-2,2%,-1%,24µM*,-31%,-30%,.
Cc1nccn1Cc1ccc(Cl)nc1,7%,-6%,-17%,-9%,-17%,49%
O=C1NC(=O)C(=Cc2ccccc2OCCOc2ccc([N+](=O)[O-])cc2)C(=O)N1,26%,?,6µM*,89µM*,.,16µM*
CN1C(=O)N(C)C(=O)C2(Cc3c(nc4ccccn4c3=O)N3CCc4ccccc4C32)C1=O (stereo unspecified),?,19%,17µM*,?,-23%,1%[59 µM]
NC(=O)c1ncn([C@@H]2O[C@H](CO)[C@@H](O)[C@H]2O)n1,55%,0%,-12%,-8%,0%,14%[59 µM]
O=C(N[C@H]1CP(=O)(Oc2ccccc2)O[C@H](COCc2ccccc2)[C@H]1O)C(Cl)(Cl)Cl (stereo partly specified),32%,3%,-2%,-10%,-5%,26%[12.7 µM]
Cc1ccc(NC(=O)CN2C(=O)CN=C(c3ccccc3)c3cc(Cl)ccc32)cc1,-6%,-24%,-15%,-35%,?,?
O=C(O)Cn1cc(/C=C2\C(=O)NC(=O)N(c3ccc(F)cc3)C2=O)c2ccccc21,.,-23%,.,.,.,50µM*
O=C(COC(=O)Cc1ccccc1)NC(=O)NC1CCCCC1,31%,-5%,-2%,-14%,-6%,6%
O=[N+]([O-])c1ccccc1,.,.,.,.,.,28%[59 µM]
COc1ccc(C(=O)O)cc1OC,20%,.,0%,-7%,-1%,-58%[2.33 µM]
Cn1c(O)c(C(c2ccccn2)c2c(O)n(C)c(=S)n(C)c2=O)c(=O)n(C)c1=S,7%,5µM*,-16%,4µM*,10%,4µM*

# Assay outcomes (PubChem BioAssay)
